Assay [1] concerns Plasmodium falciparum Sir2 (PF13_0152, Sir2A). Briefly: Plasmodium falciparum Sir2A binding compounds – biochemical, small-molecule microarray, 635 nm fluorescence, primary screen (AID 1098).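 Further: score merges spot fluorescence intensity with its signal-to-noise ratio.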 The settings on record: fluorescence 635 nm, higher = more signal.
Assay [2] is described as follows: probe aDKK1 binding to arrayed compounds – biochemical, biotinylated probe, 635/667 nm fluorescence, primary screen (AID 1099).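 Further: score merges 667nm spot fluorescence with signal to noise across triplicate slides.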 The note with it: small-molecule microarray, higher = more signal.
Assay [3] in a line: probe aCHRDL2 binding to arrayed compounds – biochemical, biotinylated probe, 635/667 nm fluorescence, primary screen (AID 1100). The note with it: small-molecule microarray, higher = more signal.
Assay [4] in a line: change in splice reporter luminescence, either direction, cell-based, HEK293, spliceosome inhibition project, primary screen (AID 1101).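 Further: HEK293 cells carrying a splicing-competent luciferase reporter gene; test concentration not given here.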 The settings on record: HEK293 splicing luciferase reporter, 24 h, higher = more signal, called active from +8 up or from −8 down. Background: In a reporter assay the amount or activity of a reporter protein is the signal.
In assay [5] the target is Fibroblast growth factor 10 (Homo sapiens) (UniProt O15520). Briefly: compounds binding fibroblast growth factor 10 – biochemical, small-molecule microarray, 635 nm fluorescence, primary screen (AID 1102). The settings on record: FGF10 binding, fluorescence 635 nm, higher = more signal.
For assay [6], the system named is glycogen synthase kinase-3 (GSK3A per assay name; protocol says GSK3B). As to the kind of experiment: compounds binding glycogen synthase kinase-3 – biochemical, small-molecule microarray, 635 nm fluorescence, GSK3A, primary screen (AID 1103). Further: the record names both GSK3A and GSK3B. The note with it: fluorescence 635 nm, higher = more signal.
The target in assay [7] is Epidermal growth factor receptor (Homo sapiens) (UniProt P00533). As to the kind of experiment: compounds binding epidermal growth factor receptor – biochemical, small-molecule microarray, 635 nm fluorescence, primary screen (AID 1104).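 Further: score merges 667 nm emission intensity with spot signal to noise over triplicate slides.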 The settings on record: EGFR binding, higher = more signal.
The target of assay [8] is Follistatin-related protein 3 (Homo sapiens) (UniProt O95633). Briefly: compounds binding follistatin-related protein 3 – biochemical, small-molecule microarray, 635 nm fluorescence, primary screen (AID 1105).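 Further: score merges emission near 667 nm and signal to noise per printed spot across three slides.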 The note with it: FSTL3 binding, higher = more signal.
In assay [9] the target is Dickkopf-related protein 1 (Homo sapiens) (UniProt O94907). As to the kind of experiment: small molecules binding DKK1 protein – biochemical, small-molecule microarray, 635 nm fluorescence scan, primary screen (AID 1106).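 Further: score merges emission near 667 nm with signal to noise over three replicate slides.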 The note with it: higher = more signal.
The subject of assay [10] is Inhibin beta A chain (activin A). As to the kind of experiment: small molecules binding activin A – biochemical, small-molecule microarray, 635 nm fluorescence scan, primary screen (AID 1107).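 Further: mouse activin A protein probed at 4.33 µg/mL on printed slides; score merges bound-protein fluorescence near 667 nm with spot signal-to-noise.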 The settings on record: INHBA, higher = more signal.
Assay [11] has as its system Human papillomavirus type 1a protein E7 (residues 44-93). Briefly: small molecules binding HPV E7 44-93 – biochemical, small-molecule microarray, residues 44-93, 635 nm fluorescence, primary screen (AID 1108).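 Further: E7 fragment applied at 1 µg/mL in TBST for 1 h at 4 C; score combines spot fluorescence with its signal to noise ratio.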 The settings on record: fluorescence 635 nm, higher = more signal.
Assay [12] can be described thus: hepatitis C replication reporter changes, two-sided – Huh7 cells, luciferase reporter, HCV replication inhibitor project, primary screen (AID 1109).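 Further: huh7 hepatoma cells harbouring a luciferase neomycin HCV replicon reporter; luciferase luminescence as measure of HCV replicon replication; test concentration not given here.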 The note with it: Huh7 HCV replicon luciferase reporter, 48 h; higher = more signal.
Assay [13] addresses Left-right determination factor 2 (Homo sapiens) (UniProt O00292). Briefly: small molecules binding LEFTY2 protein – biochemical, small-molecule microarray, 635 nm fluorescence scan, primary screen (AID 1110). The note with it: higher = more signal.
Assay [14] addresses Calmodulin-1 (Homo sapiens) (UniProt P0DP23). As to the kind of experiment: small molecules binding calmodulin-1 with EGTA – biochemical, small-molecule microarray, Cy5-labelled CALM1, profiling panel (AID 1111).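 Further: labelled calmodulin applied in Tris saline Tween buffer holding calcium plus EGTA and DTT.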 The note with it: Cy5-CALM1 binding fluorescence, higher = more signal.
The target is the same in assay [15]. As to the kind of experiment: small molecules binding Ca-loaded calmodulin-1 – biochemical, small-molecule microarray, Cy5-labelled CALM1, plus calcium, artefact control for SMM control-protein annotation, profiling panel (AID 1112).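 Further: score merges spot fluorescence with signal to noise from triplicate slides.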 The settings on record: Cy5-CALM1 binding fluorescence, higher = more signal.
Assay [16] in a line: probe aWnt5a binding to arrayed compounds – biochemical, biotinylated probe, 635/667 nm fluorescence, primary screen (AID 1113).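 Further: score merges 667 nm fluorescence intensity with signal-to-noise per printed feature.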 The settings on record: small-molecule microarray, higher = more signal.
The nature of assay [17]: probe aShh binding to arrayed compounds – biochemical, biotinylated probe, 635/667 nm fluorescence, primary screen (AID 1114).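 Further: probe is biotin-labelled aShh protein from a stem cell growth factor screen; measures binding of labelled protein to compounds printed on the slide; score merges feature fluorescence at 667 nm with signal-to-noise.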 The settings on record: small-molecule microarray, higher = more signal.
Assay [18] can be described thus: probe aNog binding to arrayed compounds – biochemical, biotinylated probe, 635/667 nm fluorescence, primary screen (AID 1115).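 Further: probe is biotinylated aNog protein used at 0.15 µg/mL for 1 h at 4 C; z-score combines 667 nm fluorescence of each spot with its signal to noise.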 The note with it: small-molecule microarray, higher = more signal.
Assay [19] addresses Torsin-1A-interacting protein 1 (Homo sapiens) (UniProt Q5JTV8). Briefly: compound microarray binding of lysate hLAP1 – cell lysate, small-molecule microarray, COS7 lysate, 635/667 nm fluorescence, primary screen (AID 1116). The note with it: 635 nm fluorescence, higher = more signal.
Assay [20] addresses Alpha-bungarotoxin (Bungarus multicinctus) (UniProt P60615). Briefly: compounds binding labelled alpha-BTX control protein – biochemical, small-molecule microarray, Alexa647 label, 635/667 nm fluorescence, artefact control for SMM control protein annotation, profiling panel (AID 1117). The note with it: alpha-BTX-A647 binding fluorescence, higher = more signal.

The results in this text go back to PubChem BioAssay.

The source made the active and inactive calls.

Follistatin-related protein 3 (Homo sapiens), sequence (O95633 whole entry, looked up): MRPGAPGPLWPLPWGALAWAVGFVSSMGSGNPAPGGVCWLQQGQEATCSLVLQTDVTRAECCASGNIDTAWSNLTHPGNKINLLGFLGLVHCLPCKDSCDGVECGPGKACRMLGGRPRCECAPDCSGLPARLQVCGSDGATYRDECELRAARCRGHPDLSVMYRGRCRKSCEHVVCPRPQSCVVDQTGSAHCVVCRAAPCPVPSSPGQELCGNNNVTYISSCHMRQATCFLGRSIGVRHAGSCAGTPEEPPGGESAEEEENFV
Torsin-1A-interacting protein 1 (Homo sapiens), sequence (Q5JTV8 whole entry, looked up): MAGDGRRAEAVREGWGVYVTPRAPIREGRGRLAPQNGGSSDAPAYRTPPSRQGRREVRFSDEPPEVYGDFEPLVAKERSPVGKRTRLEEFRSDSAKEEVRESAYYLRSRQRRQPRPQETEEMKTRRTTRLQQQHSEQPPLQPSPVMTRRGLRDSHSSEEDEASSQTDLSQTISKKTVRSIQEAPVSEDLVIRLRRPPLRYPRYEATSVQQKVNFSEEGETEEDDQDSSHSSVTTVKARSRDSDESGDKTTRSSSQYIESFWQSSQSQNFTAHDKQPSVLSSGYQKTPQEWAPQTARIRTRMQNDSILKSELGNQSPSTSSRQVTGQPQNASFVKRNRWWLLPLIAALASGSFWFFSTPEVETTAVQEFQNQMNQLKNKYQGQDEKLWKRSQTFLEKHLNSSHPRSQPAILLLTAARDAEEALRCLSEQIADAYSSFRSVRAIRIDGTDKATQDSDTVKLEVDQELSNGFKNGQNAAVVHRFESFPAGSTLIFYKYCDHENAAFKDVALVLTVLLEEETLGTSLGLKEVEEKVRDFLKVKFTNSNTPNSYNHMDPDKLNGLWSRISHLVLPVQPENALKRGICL
Dickkopf-related protein 1 (Homo sapiens), sequence (O94907 whole entry, looked up): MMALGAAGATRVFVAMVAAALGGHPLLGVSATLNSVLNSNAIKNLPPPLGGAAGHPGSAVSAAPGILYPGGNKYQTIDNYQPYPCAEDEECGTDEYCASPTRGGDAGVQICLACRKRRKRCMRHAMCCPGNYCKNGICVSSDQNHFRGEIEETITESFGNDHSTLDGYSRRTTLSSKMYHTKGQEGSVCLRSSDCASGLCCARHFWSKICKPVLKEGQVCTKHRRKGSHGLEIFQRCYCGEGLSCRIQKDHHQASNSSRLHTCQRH
Alpha-bungarotoxin (Bungarus multicinctus), sequence (P60615 whole entry, looked up): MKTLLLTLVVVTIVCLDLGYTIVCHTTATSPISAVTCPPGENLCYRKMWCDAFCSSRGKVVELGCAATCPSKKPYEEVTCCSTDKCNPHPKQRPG
Fibroblast growth factor 10 (Homo sapiens), sequence (O15520 whole entry, looked up): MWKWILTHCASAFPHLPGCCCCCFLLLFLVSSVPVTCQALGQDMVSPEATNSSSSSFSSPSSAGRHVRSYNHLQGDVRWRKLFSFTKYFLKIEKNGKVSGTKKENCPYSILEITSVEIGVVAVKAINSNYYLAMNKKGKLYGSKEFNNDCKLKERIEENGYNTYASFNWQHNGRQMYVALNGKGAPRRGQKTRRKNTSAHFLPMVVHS
Left-right determination factor 2 (Homo sapiens), sequence (O00292 whole entry, looked up): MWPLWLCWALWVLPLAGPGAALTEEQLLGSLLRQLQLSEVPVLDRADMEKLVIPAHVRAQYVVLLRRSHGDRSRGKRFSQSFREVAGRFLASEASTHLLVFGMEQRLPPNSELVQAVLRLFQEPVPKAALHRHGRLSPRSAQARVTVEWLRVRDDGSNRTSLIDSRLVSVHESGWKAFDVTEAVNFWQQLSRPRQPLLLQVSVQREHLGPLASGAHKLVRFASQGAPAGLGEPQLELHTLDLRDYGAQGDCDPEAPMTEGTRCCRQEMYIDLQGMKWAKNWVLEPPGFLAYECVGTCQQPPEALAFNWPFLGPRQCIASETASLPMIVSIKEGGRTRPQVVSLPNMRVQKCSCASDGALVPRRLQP
Epidermal growth factor receptor (Homo sapiens), sequence (P00533 whole entry, looked up): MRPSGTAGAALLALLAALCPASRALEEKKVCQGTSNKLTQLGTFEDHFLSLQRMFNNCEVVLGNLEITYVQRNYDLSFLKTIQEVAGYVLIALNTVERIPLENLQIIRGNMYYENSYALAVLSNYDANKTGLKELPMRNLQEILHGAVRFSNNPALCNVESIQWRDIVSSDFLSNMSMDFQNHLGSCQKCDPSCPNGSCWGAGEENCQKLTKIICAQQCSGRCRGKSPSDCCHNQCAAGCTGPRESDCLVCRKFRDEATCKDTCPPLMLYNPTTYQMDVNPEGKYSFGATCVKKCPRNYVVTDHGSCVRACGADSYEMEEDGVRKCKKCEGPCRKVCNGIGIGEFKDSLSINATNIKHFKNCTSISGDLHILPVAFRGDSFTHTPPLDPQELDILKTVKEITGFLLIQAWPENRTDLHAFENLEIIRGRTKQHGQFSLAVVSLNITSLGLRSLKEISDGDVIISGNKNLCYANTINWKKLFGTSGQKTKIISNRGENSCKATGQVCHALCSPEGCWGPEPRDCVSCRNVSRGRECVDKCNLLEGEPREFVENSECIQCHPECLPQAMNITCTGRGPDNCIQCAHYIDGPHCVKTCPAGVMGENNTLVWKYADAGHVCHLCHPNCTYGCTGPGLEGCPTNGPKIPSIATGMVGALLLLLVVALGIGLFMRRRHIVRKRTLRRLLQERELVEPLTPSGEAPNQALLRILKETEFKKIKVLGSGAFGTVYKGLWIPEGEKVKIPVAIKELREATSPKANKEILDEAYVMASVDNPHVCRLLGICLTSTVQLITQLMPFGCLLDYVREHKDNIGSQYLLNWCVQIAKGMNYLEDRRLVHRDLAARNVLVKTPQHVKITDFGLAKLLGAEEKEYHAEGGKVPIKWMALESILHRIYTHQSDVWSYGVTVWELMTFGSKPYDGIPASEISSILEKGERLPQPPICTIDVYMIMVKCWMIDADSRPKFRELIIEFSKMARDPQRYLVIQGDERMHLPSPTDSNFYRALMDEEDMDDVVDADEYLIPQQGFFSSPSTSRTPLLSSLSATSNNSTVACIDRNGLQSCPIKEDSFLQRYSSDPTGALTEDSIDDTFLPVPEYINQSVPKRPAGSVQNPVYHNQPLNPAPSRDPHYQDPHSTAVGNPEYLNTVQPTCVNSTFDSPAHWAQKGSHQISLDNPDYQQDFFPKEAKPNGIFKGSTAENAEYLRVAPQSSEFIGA

Consider `NCCCCCNC(=O)[C@@H]1C[C@@H]2C(=O)N3CCC[C@H]3C(=O)N2[C@@H]1c1ccc(O)cc1`, for which the composite z-score was found to be 1.1 in [1]; 0.919 in [2]; 0.857 in assay [3]; 0.927 in assay [5]; 1.14 in [6]; 0.114 in assay [7]. The composite z-score turned out to be 0.495 in [8]; 0.853 in assay [9]; 0.98 in assay [10]; 1.31 in assay [11]; 0.732 in assay [13]; 1.09 in [14]. The composite z-score in assay [15] was 1.12; in [16], 0.216; in assay [17], 0.163; in assay [18] it was -0.477; in [19], 1.05; in assay [20], 0.494. Besides, the z-score in assay [4] is -0.274 (inactive); in assay [12] it was -0.837.
Regarding `COCCCNC(=O)[C@@]1(Sc2ccc(C)cc2)CC(=O)N(Cc2ccccc2Cl)[C@@H]1c1ccc(CO)cc1I`, the composite z-score in assay [1] was 0.515; in [2] it was 0.0057; in assay [3], 0.791; in [5] it was -0.668; in [6] it was -1.05; in assay [7] it was -1.29. The composite z-score in assay [8] is -0.491; in [9], -1.12; in assay [10], 0.45; in [11], -0.747; in [13], -1.6; in assay [14], -0.434. The composite z-score in assay [15] is 0.717; in assay [16] it was -0.28; in assay [17] it was 0.0115; in [18], -0.323; in assay [19], -1.36; in assay [20] it was -0.659. Besides, the values for the z-score in [4] and in assay [12] were -0.529 (inactive) and -1.94, respectively.
With `CCCCC=C[C@@H](NC(=O)c1ccccc1)c1ccccc1`, the composite z-score in [1] is 0.322; in assay [2], 0.357; in assay [3], 0.732; in assay [5], 0.659; in assay [6] it was 1.22; in [7], -0.056. Also, the composite z-score in [8] is 0.79; in assay [9], 0.0017; in assay [10], 1.01; in assay [11] it was 1.38; in [13], -0.174; in [14], 1.87. Also, the composite z-score in assay [15] was 1.28; in assay [16], -0.0229; in assay [17] it was -0.253; in assay [18], -0.578; in assay [19], 0.206; in assay [20], 0.448. For the same molecule, the z-score is -0.696 (inactive) in assay [4] and 1.02 in assay [12].
With `CC(C)CNC(=O)[C@@]1(c2ccc([N+](=O)[O-])cc2)CC(=O)N(C2CCCCC2)[C@@H]1c1ccc(CO)cc1`, the composite z-score was 0.388 in assay [1]; 0.368 in assay [2]; 0.453 in assay [3]; 0.735 in assay [5]; 0.484 in assay [6]; 0.103 in assay [7]. The composite z-score in [8] is 0.0017; in [9], -0.362; in assay [10], 0.517; in [11], 0.292; in [13], 0.155; in assay [14], 0.1. The composite z-score in [15] was -0.151; in [16], -0.0539; in assay [17] it was -0.0553; in assay [18], 0.323; in assay [19], 2; in [20] it was 0.0127. The z-score in assay [4] was -0.472 (inactive); in assay [12] it was -1.07.
Take `COC(=O)[C@@]1(Cc2ccc(OC)cc2)[C@H]2c3cc(C(=O)N4CCCC4)n(Cc4ccc(S(C)(=O)=O)cc4)c3C[C@H]2CN1C(=O)c1ccccc1`: the composite z-score came out at 0.645 in assay [1]; 0.807 in assay [2]; 1.29 in [3]; 0.508 in [5]; 0.401 in assay [6]; 0.348 in [7]. For the same molecule, the composite z-score is -0.0139 in assay [8]; -0.802 in assay [9]; 0.881 in assay [10]; 0.918 in assay [11]; -0.0914 in assay [13]; 2.06 in assay [14]. Further, the composite z-score in assay [15] is 0.955; in assay [16], 0.108; in assay [17], 0.883; in assay [18], -0.121; in [19], 1.05; in assay [20], 0.448. The z-score in [4] was 0.699 (inactive); in [12] it was -0.887.
With `CCCNC(=O)[C@@]1(Sc2ccc(C)cc2)CC(=O)N(C2CCCCC2)[C@@H]1c1ccc(CO)cc1I`, the composite z-score in assay [1] is 1.56; in assay [2] it was 0.548; in [3], 0.91; in assay [5], 0.382; in [6] it was 0.718; in assay [7], -0.0215. The composite z-score in [8] is 0.192; in assay [9] it was -0.122; in [10], -0.277; in assay [11], 0.0411; in [13], -0.153; in [14] it was 1.42. Also, the composite z-score in assay [15] was 0.86; in assay [16], -0.0242; in assay [17], 0.768; in assay [18] it was 0.757; in [19] it was 0.982; in assay [20], 0.231. Further, the z-score in assay [4] was -0.703 (inactive); in assay [12] it was -2.45.
